16 compounds from PubChem BioAssay (EPA / NIEHS) can be followed below.

Settings in all cases: mRNA level, 48 h; actives raise or lower the signal
Read-out in assay [1]: Apoptosis regulator Bcl-2 (Homo sapiens) (UniProt P10415)
Kind of assay: LTEA_HepaRG_BCL2: Life Technologies and Expression Analysis (LTEA) Assay for Bcl-2 gene using HepaRG (AID 2283475). The essentials: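 Expression change of BCL2 mRNA in HepaRG after 48 h dosing, quantified by TaqMan qRT-PCR against three endogenous controls. Concentration-response used eight points up to 100 uM, vehicle 0.5% DMSO.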

Read-out in assay [2]: Bcl-2 (BID) gene, BID (gene 637)
Kind of assay: LTEA_HepaRG_BID: Life Technologies and Expression Analysis (LTEA) Assay for Bcl-2 (BID) gene using HepaRG (AID 2283476). The essentials: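 Gain or loss of BID expression is fitted relative to 0.5% DMSO vehicle. Human HepaRG liver cells received a 48 h chemical exposure over an eight-point concentration range.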

Read-out in assay [3]: Caspase-3 (Homo sapiens) (UniProt P42574)
As to the kind of experiment: LTEA_HepaRG_CASP3: Life Technologies and Expression Analysis (LTEA) Assay for cysteine-aspartic acid protease (CASP3) using HepaRG (AID 2283477). The essentials: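 HepaRG, 48 h exposure, 8 conc. (top 100 uM, half-log steps, duplicate), 0.5% DMSO vehicle; qRT-PCR of CASP3 transcript, housekeeping-normalised (ACTB/GAPDH/POLR2A); bidirectional curve fit vs DMSO baseline.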

Read-out in assay [4]: Cytochrome P450 (CYP24A1), CYP24A1 (gene 1591)
As to the kind of experiment: LTEA_HepaRG_CYP24A1: Life Technologies and Expression Analysis (LTEA) Assay for Cytochrome P450 (CYP24A1) using HepaRG (AID 2283478). A digest of the protocol:
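qRT-PCR read-out: CYP24A1 transcript levels normalized to three housekeeping genes, bidirectional curve fits against 0.5% DMSO baseline. Human HepaRG cells treated 48 h with chemicals at eight concentrations from 100 uM in half-log steps.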

Read-out in assay [5]: Cytochrome P450 (CYP1A2), CYP1A2 (gene 1544)
Kind of assay: LTEA_HepaRG_CYP1A2: Life Technologies and Expression Analysis (LTEA) Assay for Cytochrome P450 (CYP1A2) using HepaRG (AID 2283479). The essentials:
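HepaRG, 48 h exposure, top 100 uM, half-log 8-pt, 0.5% DMSO vehicle, duplicates. Readout: TaqMan qRT-PCR of CYP1A2 mRNA, housekeeping-normalized (ACTB/GAPDH/POLR2A). Gain/loss fit relative to DMSO baseline.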

Read-out in assay [6]: cysteine-aspartic acid protease (CASP8), CASP8 (gene 841)
As to the kind of experiment: LTEA_HepaRG_CASP8: Life Technologies and Expression Analysis (LTEA) Assay for cysteine-aspartic acid protease (CASP8) using HepaRG (AID 2283480). A digest of the protocol: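 Differentiated human HepaRG cells, plated 48 h then switched to serum-free induction medium, were exposed in duplicate for 48 h to 8 half-log concentrations up to 100 uM in 0.5% DMSO. CASP8 mRNA was quantified by qRT-PCR, normalized to ACTB/GAPDH/POLR2A.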

Read-out in assay [7]: Cytochrome P450 (CYP2B6), CYP2B6 (gene 1555)
Kind of assay: LTEA_HepaRG_CYP2B6: Life Technologies and Expression Analysis (LTEA) Assay for Cytochrome P450 (CYP2B6) using HepaRG (AID 2283481). A digest of the protocol: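 Read-out is CYP2B6 mRNA by TaqMan qRT-PCR, normalized to three housekeeping genes and fitted bidirectionally against 0.5% DMSO baseline. Human HepaRG cells received test chemicals for 48 h, top concentration 100 uM, half-log dilutions.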

Read-out in assay [8]: Cytochrome P450 2C19 (Homo sapiens) (UniProt P33261)
As to the kind of experiment: LTEA_HepaRG_CYP2C19: Life Technologies and Expression Analysis (LTEA) Assay for CYP2C19 using HepaRG (AID 2283482). The essentials:
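HepaRG, 48 h chemical exposure, 8-pt half-log series from 100 uM in 0.5% DMSO, duplicates. Readout: CYP2C19 mRNA by TaqMan qRT-PCR, housekeeping-normalized. Bidirectional fit vs DMSO baseline; phenobarbital 1mM as induction control.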

Read-out in assay [9]: CYP2C8 (gene 1558)
As to the kind of experiment: LTEA_HepaRG_CYP2C8: Life Technologies and Expression Analysis (LTEA) Assay for CYP2C8 using HepaRG (AID 2283483). A digest of the protocol:
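Differentiated human HepaRG cells were exposed for 48 h in serum-free induction medium to eight half-log concentrations up to 100 uM in 0.5% DMSO, in duplicate. CYP2C8 mRNA was measured by TaqMan qRT-PCR, normalized to ACTB, GAPDH and POLR2A, and fitted bidirectionally against DMSO.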

Read-out in assay [10]: CYP2C9 (gene 1559)
Kind of assay: LTEA_HepaRG_CYP2C9: Life Technologies and Expression Analysis (LTEA) Assay for CYP2C9 using HepaRG (AID 2283484). The essentials:
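Differentiated human HepaRG cells were exposed 48 h in serum-free induction medium to eight half-log concentrations up to 100 uM in 0.5% DMSO. CYP2C9 mRNA was measured by qRT-PCR, normalized to ACTB, GAPDH and POLR2A, and fitted bidirectionally against DMSO.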

Calls of active or inactive are those of the source. The calls were made as follows: active = hit-call score of the fitted dose curve at least 0.9, where 1 is the maximum; inactive = score below 0.9.

A word on the AC50: it is the concentration at which the activity in the assay is half-maximal.

Apoptosis regulator Bcl-2 (Homo sapiens), sequence (P10415 whole entry, looked up): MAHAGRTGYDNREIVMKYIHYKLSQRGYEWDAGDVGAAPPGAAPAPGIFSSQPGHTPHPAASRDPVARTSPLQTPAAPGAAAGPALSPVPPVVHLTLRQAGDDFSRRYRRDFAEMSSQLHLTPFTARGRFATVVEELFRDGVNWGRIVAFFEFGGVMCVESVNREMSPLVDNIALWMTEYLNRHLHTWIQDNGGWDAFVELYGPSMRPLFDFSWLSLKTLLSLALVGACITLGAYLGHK
Caspase-3 (Homo sapiens), sequence (P42574 whole entry, looked up): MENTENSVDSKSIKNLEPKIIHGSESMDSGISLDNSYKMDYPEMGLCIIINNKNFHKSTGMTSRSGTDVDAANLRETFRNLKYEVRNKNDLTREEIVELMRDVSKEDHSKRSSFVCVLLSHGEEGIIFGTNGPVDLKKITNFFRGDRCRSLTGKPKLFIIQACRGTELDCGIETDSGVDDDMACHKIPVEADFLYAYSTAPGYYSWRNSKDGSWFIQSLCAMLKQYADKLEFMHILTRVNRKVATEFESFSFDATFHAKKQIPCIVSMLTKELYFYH
Cytochrome P450 2C19 (Homo sapiens), sequence (P33261 whole entry, looked up): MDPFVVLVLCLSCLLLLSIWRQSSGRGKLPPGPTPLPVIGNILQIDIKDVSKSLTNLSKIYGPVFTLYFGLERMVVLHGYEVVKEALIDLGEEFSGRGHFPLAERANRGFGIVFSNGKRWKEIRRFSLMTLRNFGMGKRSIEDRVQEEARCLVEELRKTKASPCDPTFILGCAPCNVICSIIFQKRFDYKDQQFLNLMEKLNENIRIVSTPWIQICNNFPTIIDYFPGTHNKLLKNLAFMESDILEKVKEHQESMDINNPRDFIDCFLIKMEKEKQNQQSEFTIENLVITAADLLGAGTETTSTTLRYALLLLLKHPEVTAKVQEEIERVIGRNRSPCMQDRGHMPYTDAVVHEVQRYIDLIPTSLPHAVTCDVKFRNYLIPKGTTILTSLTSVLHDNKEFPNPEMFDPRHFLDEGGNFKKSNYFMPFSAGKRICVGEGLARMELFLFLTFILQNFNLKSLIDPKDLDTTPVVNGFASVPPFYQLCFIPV

For the compound `Oc1ccc(C(c2ccc(O)cc2)(C(F)(F)F)C(F)(F)F)cc1`, the result in assay [1], in assay [2], in assay [3], in assay [4], in assay [5] and in [6] was inactive. Moreover, the compound was called inactive in [9] and in assay [10]. The AC50 in assay [7] is 92 µM (active); in [8], 85.8 µM (active).

As to `CC(c1ccc(O)cc1)(c1ccc(O)cc1)c1ccc(O)cc1`, the result in [1], in assay [4], in assay [6] and in assay [9] was inactive. Moreover, the concentration at half-maximal activity (AC50) in assay [2] was 3.86 µM (active); in [3], 87.5 µM (active); in assay [5] it was 21.8 µM (active); in assay [7] it was 31.3 µM (active); in assay [8] it was 29 µM (active); in assay [10], 50 µM (active).

For the compound `C[C@]12CCC(=O)C=C1CC[C@@H]1[C@@H]2CC[C@]2(C)C(=O)CC[C@@H]12`, the call in [1], in assay [3], in assay [4], in assay [6], in [7] and in assay [9] was inactive. For the same compound, in assay [10], the result was inactive. Besides, the half-maximal activity concentration (AC50) in assay [2] is 50 µM (active); in assay [5], 50 µM (active); in assay [8] it was 10.4 µM (active).

`O=C(NC(=O)c1c(F)cccc1F)Nc1cc(Cl)c(OC(F)(F)C(F)F)c(Cl)c1`: the outcome in assay [1], in [2], in [3], in assay [4], in [6] and in [7] was inactive. The result in assay [8], in assay [9] and in [10] was inactive. The AC50 in [5] was 3.63 µM (active).

On to `Cc1cc(-c2ccc(N)c(C)c2)ccc1N`, for which the call in assay [1], in assay [2], in assay [3], in assay [4], in assay [6] and in [8] was inactive. The call in [9] and in assay [10] was inactive. The concentration at half-maximal activity (AC50) in [5] is 37 µM (active); in [7] it was 9.15 µM (active).

As for `Cc1ccccc1[N+](=O)[O-]`, the compound was called inactive in assay [1], in [2], in assay [3], in assay [4], in [5] and in [6]. The outcome in [8], in assay [9] and in assay [10] was inactive. Also, the concentration at half-maximal activity (AC50) in assay [7] was 13.9 µM (active).

Take `c1ccc(-c2ccccc2)cc1`: the compound was called inactive in assay [1], in assay [2], in assay [3], in assay [4], in assay [5] and in assay [6]. The compound was called inactive in assay [7], in [8], in [9] and in assay [10].

Turning to `O=S(=O)(O)C(F)(F)C(F)(F)C(F)(F)C(F)(F)C(F)(F)C(F)(F)F`, the call in [1], in assay [2], in [3], in assay [4], in [5] and in assay [6] was inactive. Besides, the AC50 in [7] was 24.6 µM (active); in assay [8], 32 µM (active); in [9], 50 µM (active); in [10], 6.28 µM (active).

For the compound `N#Cc1ccc(N(CC(N)=O)CC(F)(F)F)cc1C(F)(F)F`, the call in assay [1], in assay [2], in assay [3], in assay [4], in assay [5] and in [6] was inactive. For the same compound, the outcome in assay [9] and in assay [10] was inactive. The figures for the AC50 in assay [7] and in assay [8] were 0.159 µM (active) and 19.3 µM (active), respectively.

`CCOCCOC(C)=O`: the compound was classed as inactive in assay [1], in [2], in [3], in [4], in [5] and in [6]. Besides, the result in [8], in [9] and in [10] was inactive. Further, the AC50 in assay [7] was 20.3 µM (active).

As to `COc1ccc(O)c(C(C)(C)C)c1`, the compound was called inactive in assay [1], in assay [2], in [3], in [4], in [5] and in [6]. The result in assay [7], in [8], in [9] and in assay [10] was inactive.

As for `Oc1ccc(Cl)cc1Cl`, the result in assay [1], in assay [3], in [4], in assay [5], in assay [6] and in assay [7] was inactive. Besides, the result in assay [8], in assay [9] and in assay [10] was inactive. Further, the half-maximal activity concentration (AC50) in assay [2] was 12.2 µM (active).

`CO/C=C(/C(=O)OC)c1ccccc1COc1cccc(C(F)(F)F)n1`: the concentration at half-maximal activity (AC50) in assay [1] is 9.33 µM (active); in [5], 7.53 µM (active); in assay [7] it was 7.13 µM (active); in assay [8], 8.79 µM (active); in assay [9] it was 8.74 µM (active); in [10], 8.81 µM (active). Also, the outcome in [2], in assay [3], in assay [4] and in assay [6] was inactive.

Turning to `CN(C)CCO`, the outcome in assay [1], in assay [2], in assay [3], in assay [4], in assay [5] and in assay [6] was inactive. In addition, the call in assay [7], in [8], in assay [9] and in assay [10] was inactive.

As to `Cc1cccc(C)c1N`, the compound was classed as inactive in [1], in assay [2], in [3], in assay [4], in assay [5] and in [6]. The compound was classed as inactive in assay [8], in assay [9] and in [10]. In assay [7], the AC50 is 19.3 µM (active).

`O=C(NC(=O)c1cc(F)c(F)cc1Cl)Nc1cc(F)ccc1N1CCC(C(=O)O)CC1`: the compound was called inactive in assay [1], in assay [2], in assay [3], in assay [4], in assay [5] and in [6]. Also, the outcome in assay [7], in [8], in [9] and in [10] was inactive.
